# From PubChem
# Pemphigus Ab inh: inhibitors of pemphigus antibody binding to human desmoglein-3. AID 588358. DSG3-coupled beads, scFv-anti-DSG3-GFP binding, flow cytometry; active compounds read low. 0.48% of 310,000 active. binding (percent of control), % at 10 µM. P32926;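 active = binding more than 3 SD below its plate's average and above zero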;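 note: hits lower antibody fragment binding to DSG3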
# Target sequence (P32926 whole entry, looked up, the tested form may be a part): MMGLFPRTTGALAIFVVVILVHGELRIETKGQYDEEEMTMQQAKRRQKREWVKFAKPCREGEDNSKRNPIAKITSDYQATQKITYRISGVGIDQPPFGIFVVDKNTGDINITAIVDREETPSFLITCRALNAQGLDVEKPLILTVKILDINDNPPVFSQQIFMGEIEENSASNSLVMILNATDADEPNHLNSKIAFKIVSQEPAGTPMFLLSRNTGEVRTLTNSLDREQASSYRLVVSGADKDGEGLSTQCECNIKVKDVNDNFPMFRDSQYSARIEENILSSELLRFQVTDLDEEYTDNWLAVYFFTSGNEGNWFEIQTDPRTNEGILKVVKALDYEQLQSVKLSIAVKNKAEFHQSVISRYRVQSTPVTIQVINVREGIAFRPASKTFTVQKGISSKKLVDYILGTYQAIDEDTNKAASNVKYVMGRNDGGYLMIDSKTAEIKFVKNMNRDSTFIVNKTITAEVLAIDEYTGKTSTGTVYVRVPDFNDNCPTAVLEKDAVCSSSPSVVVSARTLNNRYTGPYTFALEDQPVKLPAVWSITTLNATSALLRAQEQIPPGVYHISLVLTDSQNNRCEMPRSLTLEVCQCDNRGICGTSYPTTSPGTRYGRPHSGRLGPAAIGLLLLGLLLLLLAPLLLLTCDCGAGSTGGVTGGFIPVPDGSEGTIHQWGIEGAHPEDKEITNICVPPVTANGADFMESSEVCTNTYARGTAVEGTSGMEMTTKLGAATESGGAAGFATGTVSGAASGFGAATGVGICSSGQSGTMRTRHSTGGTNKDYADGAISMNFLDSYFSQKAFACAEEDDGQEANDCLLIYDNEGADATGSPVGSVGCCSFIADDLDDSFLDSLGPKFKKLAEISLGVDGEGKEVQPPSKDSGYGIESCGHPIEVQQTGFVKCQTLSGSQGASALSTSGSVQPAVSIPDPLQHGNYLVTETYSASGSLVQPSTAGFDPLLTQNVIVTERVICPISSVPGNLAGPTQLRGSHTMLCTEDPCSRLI
# CIT2 TOR yeast: yeast TOR pathway CIT2-GFP modulation. GFP response vs DMSO, % at 10 µM. 0.065% of 320,000 active. AID 2029. S. cerevisiae CIT2-GFP strain, flow cytometry, 3 h; 100 means same as DMSO wells;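 active = GFP response relative to DMSO above a set limit, near the screen mean plus 3 SD, cut at about 150% in these data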;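 note: ratio of well median GFP fluorescence to mean of DMSO wells on the plate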
# MEP2-GFP yeast: alters MEP2-GFP fluorescence in TOR pathway yeast screen; 0.51% of 330,000 active; GFP response vs DMSO, % at 10 µM; S. cerevisiae MEP2-GFP strain, flow cytometry GFP, 3 h; 100% = DMSO control level;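 active = GFP response versus DMSO above a set limit, roughly screen mean plus 3 SD, cut at about 180% in these data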;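 note: median GFP fluorescence of the barcode-gated MEP2-GFP cells per well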
# LAP4 TOR yeast: alters LAP4-GFP fluorescence in TOR pathway yeast screen | GFP response vs DMSO, % at 10 µM | 0.34% of 320,000 active | S. cerevisiae LAP4-GFP multiplex, flow cytometry GFP, 3 h; median GFP as percent of DMSO wells;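 active = GFP response vs DMSO above a set limit, about the screen mean plus 3 SD, cut at about 150% in these data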
# RPL19A-GFP yeast: yeast TOR pathway RPL19A-GFP modulation; 0.3% of 330,000 active; percent response vs DMSO, % at 10 µM; AID 2025; S. cerevisiae RPL19A-GFP strain, flow cytometry, 3 h; active compounds read low;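 active = percent response vs DMSO below 50%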;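 note: median channel GFP fluorescence of the barcoded RPL19A-GFP strain; lower means less RPL19A-GFP as with rapamycin TOR inhibition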
# AGP1 TOR yeast: yeast TOR pathway AGP1-GFP modulation | S. cerevisiae AGP1-GFP multiplex flow cytometry, 3 h; GFP as percent of DMSO wells | GFP response vs DMSO, % at 10 µM | 0.02% of 320,000 active;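 active = GFP response relative to DMSO above a set limit, near screen average plus 3 SD, cut at about 150% in these data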;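 note: median GFP channel fluorescence of the gated AGP1 strain per well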
# LAP4 cherry2: reconfirmed LAP4-GFP TOR pathway modulator in yeast | shares compounds with LAP4 TOR yeast | S. cerevisiae LAP4-GFP strain, flow cytometry GFP, 3 h | GFP response vs DMSO, % at 10 µM | 20% of 590 active | AID 2621;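 active = GFP signal as percent of the solvent control above about 150%, meaning raised reporter expression, limit read from the data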
# MEP2 cherry2: second confirmation of modulators of TOR reporter MEP2-GFP in yeast. shares compounds with LAP4 TOR yeast. S. cerevisiae MEP2-GFP strain, flow cytometry GFP, 3 h. GFP response vs DMSO, % at 10 µM. 10% of 590 active. AID 2622;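 active = GFP signal above 150% of the solvent control wells, that is a rise of more than half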;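 note: median channel GFP fluorescence of all gated yeast cells per well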
# RPL19A GFP CP2: yeast RPL19A-GFP TOR reporter modulation, second cherry pick; S. cerevisiae RPL19A-GFP strain, flow cytometry GFP, 3 h; active compounds read low; 100% means same as DMSO wells; GFP response vs DMSO, % at 10 µM; 3% of 590 active; shares compounds with LAP4 TOR yeast;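 active = under 65% GFP response relative to DMSO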;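 note: median GFP channel fluorescence per well over the all cells gate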
# CIT2-GFP pick2: reconfirmed modulator of CIT2-GFP TOR reporter in yeast; shares compounds with LAP4 TOR yeast; S. cerevisiae CIT2-GFP strain, flow cytometry GFP, 3 h; DMSO control wells read 100%; GFP response vs DMSO, % at 10 µM; 8% of 590 active;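 active = GFP response vs DMSO above about 150%, limit read from the data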;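 note: median green fluorescence per well over all gated yeast cells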
# AGP1 GFP CP2: reconfirmed modulator of AGP1-GFP TOR reporter in yeast | shares compounds with LAP4 TOR yeast | S. cerevisiae AGP1-GFP strain, flow cytometry GFP, 3 h | percent response vs DMSO, % at 10 µM | 590 tested, under 10 active;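 active = over 150 percent of DMSO response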;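 note: median GFP channel fluorescence over all cells without mother daughter split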
# s288c autofluor: counter-screen for compound autofluorescence in yeast s288c cells; fluorescence change (kMESF span) at 33 µM; shares compounds with LAP4 TOR yeast; S. cerevisiae s288c, 520 nm autofluorescence, flow cytometry, 3 h; active compounds read high; zero means same as solvent-only cells; AID 2757; 610 tested, under 10 active;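 active = fluorescence span over the dose series, or activity score, above about 33, limit read from the data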
# TORC1 bypass gr: compounds blocking wildtype yeast growth but not TORC1 bypass cells. shares compounds with LAP4 TOR yeast. S. cerevisiae BY4741 spot growth rating, 48-72 h; active compounds read low. growth rating (0-3) at 30 µM. 120 tested, under 10 active;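 active = growth rating at most 1 for wild type yeast while the TORC1 bypass strain still grows fully, rated 3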
# Hits are given with their value; i = inactive; ? = inconclusive; nt = no result given. In the library only some 1.2% were active in any assay of this set; here they are far more common.
SMILES,Pemphigus Ab inh,CIT2 TOR yeast,MEP2-GFP yeast,LAP4 TOR yeast,RPL19A-GFP yeast,AGP1 TOR yeast,LAP4 cherry2,MEP2 cherry2,RPL19A GFP CP2,CIT2-GFP pick2,AGP1 GFP CP2,others
COCc1ccc(CN2CCCC(C(=O)Nc3ccc(-c4cccc(OC)c4)cc3)C2)o1 (configuration not stated),nt,i,i,i,i,i,nt,nt,nt,nt,nt,
COc1ccc(S(=O)(=O)N(C)CC(=O)Nc2ccc3c(c2)OCO3)cc1,i,i,i,i,i,i,nt,nt,nt,nt,nt,
O=C1NC(=O)C2(COC(c3cccnc3)OC2)S1 (configuration not stated),i,i,i,?,?,?,nt,nt,nt,nt,nt,
O=C(CSc1nc2ccc(Cl)cc2[nH]1)N1CCN(C(=O)c2ccco2)CC1,i,i,i,i,i,i,nt,nt,nt,nt,nt,
COCC(C)NC(=O)C(C)Oc1ccccc1 (configuration not stated),i,i,i,i,i,i,nt,nt,nt,nt,nt,
CC(C)N(C(=O)COC(=O)c1ccc(Cl)c(S(N)(=O)=O)c1)C(C)C,nt,i,i,174,i,i,i,i,i,i,i,
CCSc1nnc2ccc(-c3ccc(OC)c(OC)c3)nn12,i,150.6,i,i,i,i,i,i,i,i,i,
O=C(Nc1ccc(S(=O)(=O)N2CCCCC2)cc1)C1CCCN(C(=O)c2ccc(Cl)cc2)C1 (configuration not stated),i,i,i,i,i,i,nt,nt,nt,nt,nt,
O=C(CN(C(=O)c1csnn1)c1cccc2ccccc12)NCc1ccc(F)cc1,i,i,i,i,i,i,nt,nt,nt,nt,nt,
O=C1OCCC1Sc1nnc(-c2ccc(Br)cc2)o1 (configuration not stated),i,i,i,i,i,i,i,i,i,i,i,
O=C(Sc1cccc2cccnc12)c1ccccc1Br,i,i,i,166,i,i,nt,nt,nt,nt,nt,s288c autofluor=i
O=C(COc1ccccc1)Nc1ccc(Cl)cc1Cl,nt,i,i,i,i,i,nt,nt,nt,nt,nt,
O=C(COc1ccccc1)N1CCN(c2ncnc3c2cnn3-c2ccccc2)CC1,i,i,190,i,i,i,nt,nt,nt,nt,nt,s288c autofluor=i
COC(=O)Nc1ccc(S(=O)(=O)N2CCN(C)CC2)cc1,i,i,i,i,i,i,nt,nt,nt,nt,nt,
COc1ccc(C(CNC(=O)C2CC(=O)N(Cc3ccccc3)C2)N2CCOCC2)cc1 (configuration not stated),i,i,i,i,i,i,nt,nt,nt,nt,nt,
